Active and inactive are the calls of the source. The calls were made as follows: active = hit-call score of the fitted dose curve at least 0.9, where 1 is the maximum; inactive = score below 0.9.
Experiments:
Conditions in all cases: mRNA level, 48 h; actives raise or lower the signal
[1] = read-out: ATP-citrate lyase (ACLY), ACLY (gene 47); experiment: LTEA_HepaRG_ACLY: Life Technologies and Expression Analysis (LTEA) Assay for ATP-citrate lyase (ACLY) using HepaRG (AID 2283466)
In short: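 qRT-PCR readout of ACLY transcript after 48 h chemical treatment of HepaRG cells; expression normalized to three housekeeping genes. Eight-point half-log series, highest 100 uM, 0.5% DMSO vehicle. Gain or loss fitted against DMSO baseline.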

[2] = read-out: Peroxisomal acyl-coenzyme A oxidase 1 (ACOX1) gene, ACOX1 (gene 51); experiment: LTEA_HepaRG_ACOX1: Life Technologies and Expression Analysis (LTEA) Assay for Peroxisomal acyl-coenzyme A oxidase 1 (ACOX1) gene using HepaRG (AID 2283467)
In short: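 HepaRG, 48 h chemical exposure, 8-pt half-log series from 100 uM top, 0.5% DMSO vehicle, duplicates. Readout: ACOX1 mRNA by Fluidigm qRT-PCR, housekeeping-normalized; bidirectional fit vs DMSO baseline.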

[3] = read-out: Alkaline Phosphatase, Placental (ALPP) gene, ALPP (gene 250); experiment: LTEA_HepaRG_ALPP: Life Technologies and Expression Analysis (LTEA) Assay for Alkaline Phosphatase, Placental (ALPP) gene using HepaRG (AID 2283468);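 as to AC50: differentiated human HepaRG liver cells in serum-free induction medium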
In short: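 qRT-PCR readout of ALPP mRNA (Fluidigm TaqMan), normalized to ACTB/GAPDH/POLR2A, after 48 h chemical exposure of HepaRG cells; 8-point half-log series, top 100 uM, 0.5% DMSO vehicle. Bidirectional curve fit versus DMSO baseline.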

[4] = read-out: Bcl-2 (BAD) gene, BAD (gene 572); experiment: LTEA_HepaRG_BAD: Life Technologies and Expression Analysis (LTEA) Assay for Bcl-2 (BAD) gene using HepaRG (AID 2283469)
In short: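 HepaRG, 48 h exposure, 8-pt half-log curve from 100 uM in 0.5% DMSO, duplicates. Readout: TaqMan qRT-PCR for BAD mRNA, housekeeping-normalised (ACTB/GAPDH/POLR2A); gain or loss fitted against DMSO baseline.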

[5] = read-out: Bcl-2 (BAX) gene, BAX (gene 581); experiment: LTEA_HepaRG_BAX: Life Technologies and Expression Analysis (LTEA) Assay for Bcl-2 (BAX) gene using HepaRG (AID 2283470)
In short: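 qRT-PCR read-out of BAX mRNA, normalized to three housekeeping genes, after 48 h chemical exposure of human HepaRG cells in serum-free induction medium; eight-point half-log series, top 100 uM, 0.5% DMSO vehicle; bidirectional fit versus DMSO.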

[6] = read-out: Alpha-fetoprotein (AFP) gene, AFP (gene 174); experiment: LTEA_HepaRG_AFP: Life Technologies and Expression Analysis (LTEA) Assay for Alpha-fetoprotein (AFP) gene using HepaRG (AID 2283472)
In short: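 qRT-PCR (Fluidigm TaqMan) readout of AFP transcript, normalized to three housekeeping genes, fitted bidirectionally against 0.5% DMSO baseline. HepaRG cells received chemicals for 48 h in serum-free induction medium, top concentration 100 uM, half-log steps.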

BCL2L11 (gene 10018) = experiment: LTEA_HepaRG_BCL2L11: Life Technologies and Expression Analysis (LTEA) Assay for Bcl-2 (BCL2L11) gene using HepaRG (AID 2283473)
In short: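 HepaRG, 48 h exposure, 8-pt half-log series from 100 uM in 0.5% DMSO, duplicates; qRT-PCR (Fluidigm TaqMan) for BCL2L11, housekeeping-normalized; bidirectional curve fit relative to DMSO baseline.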

[7] = read-out: Apolipoprotein A-V (APOA5) gene, APOA5 (gene 116519); experiment: LTEA_HepaRG_APOA5: Life Technologies and Expression Analysis (LTEA) Assay for Apolipoprotein A-V (APOA5) gene using HepaRG (AID 2283474)
In short: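 HepaRG, 48 h chemical exposure in serum-free induction medium, 8-pt half-log series (top 100 uM), 0.5% DMSO vehicle, duplicates. Readout: APOA5 mRNA by qRT-PCR, housekeeping-normalized; bidirectional fit vs DMSO baseline.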

[8] = read-out: Apoptosis regulator Bcl-2 (Homo sapiens) (UniProt P10415); experiment: LTEA_HepaRG_BCL2: Life Technologies and Expression Analysis (LTEA) Assay for Bcl-2 gene using HepaRG (AID 2283475)
In short: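 qRT-PCR read-out (Fluidigm TaqMan) of BCL2 transcript, normalised to three housekeeping genes, after 48 h chemical exposure of HepaRG cells; 8-point half-log series, top 100 uM, 0.5% DMSO vehicle. Gain or loss of signal fitted relative to DMSO baseline.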

[9] = read-out: adenosine kinase (ADK) gene, ADK (gene 132); experiment: LTEA_HepaRG_ADK: Life Technologies and Expression Analysis (LTEA) Assay for adenosine kinase (ADK) gene using HepaRG (AID 2283471)
In short: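 ADK expression quantified by qRT-PCR, normalised to three housekeeping genes, after 48 h exposure of HepaRG cells to eight concentrations (top 100 uM, half-log steps, duplicate, 0.5% DMSO). Up- or down-regulation fitted relative to vehicle.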

Apoptosis regulator Bcl-2 (Homo sapiens), sequence (P10415 whole entry, looked up): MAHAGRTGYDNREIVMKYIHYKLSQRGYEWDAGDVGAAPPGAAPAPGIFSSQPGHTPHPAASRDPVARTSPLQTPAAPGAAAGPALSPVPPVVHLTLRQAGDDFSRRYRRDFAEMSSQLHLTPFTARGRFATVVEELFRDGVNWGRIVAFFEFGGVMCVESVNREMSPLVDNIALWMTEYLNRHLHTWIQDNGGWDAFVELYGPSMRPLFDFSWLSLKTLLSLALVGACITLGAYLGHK

Compound	outcome [1]	outcome [2]	outcome [3]	outcome [4]	outcome [5]	outcome [6]	outcome (BCL2L11 (gene 10018))	outcome [7]	outcome [8]	outcome [9]	AC50 [6]	AC50 [1]	AC50 [3]	AC50 [7]	AC50 (BCL2L11 (gene 10018))	AC50 [2]	AC50 [5]	AC50 [8]
COc1ccc(O)c(C(C)(C)C)c1	inactive	inactive	inactive	inactive	inactive	inactive	inactive	inactive	inactive	–	–	–	–	–	–	–	–	–
Clc1ccc(Cl)cc1	inactive	inactive	inactive	–	inactive	inactive	inactive	inactive	inactive	inactive	–	–	–	–	–	–	–	–
O=C(NC(=O)c1c(F)cccc1F)Nc1cc(Cl)c(OC(F)(F)C(F)F)c(Cl)c1	inactive	inactive	inactive	–	inactive	inactive	inactive	inactive	inactive	inactive	–	–	–	–	–	–	–	–
CCC(C)(c1ccc(O)cc1)c1ccc(O)cc1	inactive	inactive	inactive	inactive	inactive	–	inactive	inactive	inactive	inactive	50 µM (active)	–	–	–	–	–	–	–
CC(C)C(=O)OCC(C)(C)C(OC(=O)C(C)C)C(C)C (stereo not drawn)	inactive	inactive	inactive	inactive	inactive	inactive	inactive	inactive	inactive	inactive	–	–	–	–	–	–	–	–
C[C@]12CCC(=O)C=C1CC[C@@H]1[C@@H]2CC[C@]2(C)C(=O)CC[C@@H]12	–	inactive	–	–	inactive	–	inactive	–	inactive	inactive	50 µM (active)	88.9 µM (active)	29.8 µM (active)	50 µM (active)	–	–	–	–
O=C(N[C@H]1CN2CCC1CC2)c1cc2ccoc2cn1	inactive	inactive	inactive	inactive	inactive	inactive	inactive	inactive	inactive	–	–	–	–	–	–	–	–	–
Clc1ccc(C(Cl)(Cl)Cl)cc1	inactive	inactive	inactive	inactive	inactive	inactive	inactive	inactive	inactive	–	–	–	–	–	–	–	–	–
N#Cc1ccc(N(CC(N)=O)CC(F)(F)F)cc1C(F)(F)F	inactive	inactive	inactive	–	inactive	inactive	inactive	inactive	inactive	inactive	–	–	–	–	–	–	–	–
Clc1ccc(C(c2ccccc2Cl)C(Cl)(Cl)Cl)cc1 (stereo not drawn)	inactive	inactive	inactive	inactive	inactive	–	inactive	–	inactive	–	36.3 µM (active)	–	–	10.7 µM (active)	–	–	–	–
CCC(C)(CC)c1cc(NC(=O)c2c(OC)cccc2OC)on1	inactive	inactive	inactive	–	inactive	–	inactive	inactive	inactive	inactive	28.9 µM (active)	–	–	–	–	–	–	–
CC#Cc1cc(C)nc(Nc2ccccc2)n1	inactive	inactive	–	inactive	inactive	–	–	inactive	inactive	inactive	26.4 µM (active)	–	50 µM (active)	–	13 µM (active)	–	–	–
ClC1=C(Cl)[C@]2(Cl)[C@@H]3[C@@H](Cl)[C@H]4O[C@H]4[C@@H]3C1(Cl)C2(Cl)Cl	–	inactive	inactive	inactive	inactive	–	inactive	inactive	inactive	inactive	21.9 µM (active)	75 µM (active)	–	–	–	–	–	–
Cc1ccccc1O	inactive	inactive	inactive	inactive	inactive	inactive	inactive	inactive	inactive	–	–	–	–	–	–	–	–	–
CCCCCCCCCC[N+](C)(C)CCCCCCCCCC	inactive	–	–	inactive	–	inactive	inactive	inactive	inactive	–	–	–	90.5 µM (active)	–	–	76.4 µM (active)	60.3 µM (active)	–
C1CC2OC2CC1C1CO1 (stereo not drawn)	inactive	inactive	inactive	inactive	inactive	inactive	inactive	inactive	inactive	–	–	–	–	–	–	–	–	–
CC(C)(c1ccccc1)c1ccc(O)cc1	inactive	inactive	inactive	inactive	inactive	–	inactive	–	inactive	–	77.8 µM (active)	–	–	78.3 µM (active)	–	–	–	–
CCCN(CCC)N=O	inactive	inactive	inactive	inactive	inactive	inactive	inactive	inactive	inactive	–	–	–	–	–	–	–	–	–
C=CC(N)=O	inactive	inactive	inactive	inactive	inactive	inactive	inactive	inactive	inactive	inactive	–	–	–	–	–	–	–	–
O=C(O)C(F)(F)C(F)(F)C(F)(F)C(F)(F)C(F)(F)C(F)(F)C(F)(F)C(F)(F)F	inactive	–	–	inactive	–	–	–	–	–	inactive	78.4 µM (active)	–	50 µM (active)	82 µM (active)	50 µM (active)	90.4 µM (active)	76.3 µM (active)	73.6 µM (active)
Cc1cc2c3c(c1)C(c1ccccc1)=N[C@@H](NC(=O)c1ccncc1)C(=O)N3CC2	–	inactive	–	–	inactive	–	inactive	–	inactive	inactive	50 µM (active)	74.3 µM (active)	10.3 µM (active)	62.5 µM (active)	–	–	–	–
O=S(=O)(O)C(F)(F)C(F)(F)C(F)(F)C(F)(F)C(F)(F)C(F)(F)F	inactive	–	inactive	inactive	inactive	inactive	inactive	–	inactive	–	–	–	–	3.42 µM (active)	–	6.58 µM (active)	–	–
CC(c1ccc(O)cc1)(c1ccc(O)cc1)c1ccc(O)cc1	–	–	–	inactive	inactive	inactive	–	inactive	inactive	–	–	61.6 µM (active)	0.895 µM (active)	–	82.2 µM (active)	70.5 µM (active)	–	–
O=NN(c1ccccc1)c1ccccc1	inactive	inactive	–	inactive	inactive	inactive	–	–	inactive	–	–	–	82.7 µM (active)	76.1 µM (active)	50 µM (active)	–	–	–
CC1=C2C[C@H]3[C@@H](CC=C4C[C@@H](O)CC[C@@]43C)[C@@H]2CC[C@]12O[C@@H]1C[C@H](C)CN[C@H]1[C@H]2C	inactive	inactive	inactive	inactive	inactive	inactive	inactive	inactive	inactive	inactive	–	–	–	–	–	–	–	–
CCC(=O)O[C@H]1CC[C@H]2[C@@H]3CCC4=CC(=O)CC[C@]4(C)[C@H]3CC[C@]12C	inactive	inactive	inactive	inactive	inactive	inactive	inactive	inactive	inactive	–	–	–	–	–	–	–	–	–
c1ccc(-c2ccccc2)cc1	inactive	inactive	inactive	inactive	inactive	inactive	inactive	inactive	inactive	inactive	–	–	–	–	–	–	–	–
ClC1=C(Cl)[C@]2(Cl)[C@@H]3[C@@H]4C[C@@H]([C@H]5O[C@@H]45)[C@@H]3[C@@]1(Cl)C2(Cl)Cl	–	–	inactive	inactive	inactive	–	inactive	inactive	–	–	0.0145 µM (active)	0.033 µM (active)	–	–	–	0.0311 µM (active)	–	50 µM (active)
C=CC(=O)NCNC(=O)C=C	–	inactive	inactive	–	inactive	inactive	inactive	inactive	inactive	inactive	–	12.7 µM (active)	–	–	–	–	–	–
Cc1cccc([N+](=O)[O-])c1	inactive	inactive	inactive	inactive	inactive	inactive	inactive	inactive	inactive	–	–	–	–	–	–	–	–	–

— PubChem BioAssay (EPA / NIEHS)
